Reference: PubChem BioAssay
Calls of active or inactive are those of the source.

Key:
[1] = optical density shifts of acrAB sulA E. coli – strain DRC41, OD650, 48 h, E. coli filamentation inducer project, primary screen (AID 1152); settings: higher = more signal, called active from +8 up or from −8 down;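 note: E. coli MC1000 strain DRC41 lacking acrAB efflux pump and sulA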
[2] = probe aLefty1 binding on compound microarray – biochemical, small-molecule microarray, 635/667 nm fluorescence, primary screen (AID 1153); settings: higher = more signal;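 note: score merges spot fluorescence with signal-to-noise ratio from the scanned slide images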
[3] = plasmodial surface anion channel blockers, osmotic lysis – cell-based, P. falciparum Indochina, OD700, 1 h, primary screen (AID 1154); settings: P. falciparum Indochina infected RBC osmotic lysis, higher = more signal, called active from +8 up or from −8 down
[4] = plasmodial surface anion channel blockers, osmotic lysis – cell-based, P. falciparum Indochina, OD700, 2 h, primary screen (AID 1155);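 note: lysis reports solute entry through the parasite surface anion channel PSAC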; settings: P. falciparum Indochina infected erythrocytes, higher = more signal, called active from +8 up or from −8 down
[5] = changes in parasitized red cell lysis, either direction – P. falciparum Indochina, OD700, 3 h, PSAC antagonist project, primary screen (AID 1156); settings: P. falciparum-infected erythrocytes, osmotic lysis, higher = more signal, called active from +8 up or from −8 down
[6] = plasmodial surface anion channel blockers, osmotic lysis – cell-based, P. falciparum Indochina, OD700, 18 h, primary screen (AID 1157); settings: P. falciparum Indochina infected erythrocytes, osmotic lysis OD700, 18 h; higher = more signal, called active from +8 up or from −8 down
[7] = S6 kinase pathway phospho-S6 level changes – cell-based, A549, cytoblot, luminescence, serum-stimulated, primary screen (AID 1158); settings: 5 h, higher = more signal;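 note: serum-stimulated A549 lung adenocarcinoma cells; signal is phosphorylated S6 detected by cytoblot immunostaining with HRP secondary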
[8] = target: NADPH oxidase 2 (Homo sapiens) (UniProt P04839); assay: compounds shifting NOX2 Amplex Red fluorescence – cell-based, HEK293-NOX2, PMA-stimulated, NOX inhibitor project, primary screen (AID 1159); settings: 45 min, higher = more signal, called active from +8 up or from −8 down; note: test concentration not given here
[9] = target: NADPH oxidase 4 (Homo sapiens) (UniProt Q9NPH5); assay: compounds shifting NOX4 Amplex Red fluorescence – cell-based, HEK293-NOX4, tetracycline-induced, NOX inhibitor project, primary screen (AID 1160); settings: HEK293-NOX4, Amplex Red H2O2 fluorescence, 45 min; higher = more signal, called active from +8 up or from −8 down
[10] = target: NADPH oxidase 5 (Homo sapiens) (UniProt Q96PH1); assay: compounds shifting NOX5 Amplex Red fluorescence – cell-based, HEK293-NOX5, NOX inhibitor project, primary screen (AID 1161); settings: HEK293-NOX5, ionomycin, 45 min, higher = more signal
NADPH oxidase 5 (Homo sapiens), sequence (Q96PH1 whole entry, looked up): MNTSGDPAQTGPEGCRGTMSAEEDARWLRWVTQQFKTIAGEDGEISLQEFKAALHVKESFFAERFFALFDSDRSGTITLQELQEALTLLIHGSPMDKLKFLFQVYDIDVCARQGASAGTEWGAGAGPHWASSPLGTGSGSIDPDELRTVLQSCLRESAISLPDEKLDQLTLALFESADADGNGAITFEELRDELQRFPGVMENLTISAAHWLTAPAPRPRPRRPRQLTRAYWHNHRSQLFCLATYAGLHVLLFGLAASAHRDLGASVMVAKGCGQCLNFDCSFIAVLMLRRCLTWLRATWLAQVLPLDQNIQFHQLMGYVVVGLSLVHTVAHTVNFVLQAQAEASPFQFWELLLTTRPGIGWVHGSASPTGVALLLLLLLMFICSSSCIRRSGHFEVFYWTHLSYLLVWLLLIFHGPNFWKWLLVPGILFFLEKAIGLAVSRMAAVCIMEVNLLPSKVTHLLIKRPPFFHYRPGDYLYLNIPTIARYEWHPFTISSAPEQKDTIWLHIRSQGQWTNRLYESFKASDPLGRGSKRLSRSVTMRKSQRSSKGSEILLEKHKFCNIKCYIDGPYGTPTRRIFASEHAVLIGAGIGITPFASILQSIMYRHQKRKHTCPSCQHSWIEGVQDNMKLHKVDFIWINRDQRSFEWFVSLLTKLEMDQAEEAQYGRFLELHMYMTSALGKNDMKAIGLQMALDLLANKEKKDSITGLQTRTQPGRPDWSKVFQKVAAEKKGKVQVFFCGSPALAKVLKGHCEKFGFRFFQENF

NADPH oxidase 4 (Homo sapiens), sequence (Q9NPH5 whole entry, looked up): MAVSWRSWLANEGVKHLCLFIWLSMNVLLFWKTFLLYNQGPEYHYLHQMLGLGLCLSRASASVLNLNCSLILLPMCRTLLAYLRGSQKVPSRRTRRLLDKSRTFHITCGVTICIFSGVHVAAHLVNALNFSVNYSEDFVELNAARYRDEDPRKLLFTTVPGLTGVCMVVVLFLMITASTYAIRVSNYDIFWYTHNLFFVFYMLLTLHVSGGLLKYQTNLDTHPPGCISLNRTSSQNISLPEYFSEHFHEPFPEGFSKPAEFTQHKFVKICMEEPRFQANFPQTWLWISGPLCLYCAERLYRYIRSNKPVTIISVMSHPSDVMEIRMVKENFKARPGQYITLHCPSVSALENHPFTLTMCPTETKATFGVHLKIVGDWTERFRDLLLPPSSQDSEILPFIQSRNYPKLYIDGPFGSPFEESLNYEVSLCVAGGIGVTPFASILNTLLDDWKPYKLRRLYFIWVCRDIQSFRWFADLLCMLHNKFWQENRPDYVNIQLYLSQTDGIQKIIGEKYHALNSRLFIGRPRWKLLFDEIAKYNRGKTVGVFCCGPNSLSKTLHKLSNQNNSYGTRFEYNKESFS
NADPH oxidase 2 (Homo sapiens), sequence (P04839 whole entry, looked up): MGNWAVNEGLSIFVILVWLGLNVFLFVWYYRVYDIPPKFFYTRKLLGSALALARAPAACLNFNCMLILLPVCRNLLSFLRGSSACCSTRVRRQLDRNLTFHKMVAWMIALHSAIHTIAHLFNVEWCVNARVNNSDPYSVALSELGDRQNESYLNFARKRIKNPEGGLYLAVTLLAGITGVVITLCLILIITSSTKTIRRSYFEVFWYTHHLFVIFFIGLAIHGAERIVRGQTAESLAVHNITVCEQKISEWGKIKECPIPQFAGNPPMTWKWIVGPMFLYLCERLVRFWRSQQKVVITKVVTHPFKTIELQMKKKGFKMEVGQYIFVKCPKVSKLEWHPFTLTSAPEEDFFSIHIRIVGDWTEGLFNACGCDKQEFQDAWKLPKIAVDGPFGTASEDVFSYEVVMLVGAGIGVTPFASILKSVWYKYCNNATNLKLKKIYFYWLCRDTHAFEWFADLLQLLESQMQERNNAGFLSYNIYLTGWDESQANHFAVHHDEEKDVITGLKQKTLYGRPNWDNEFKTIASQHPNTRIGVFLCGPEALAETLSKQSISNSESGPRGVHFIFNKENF

| Compound | z-score [1] | composite z-score [2] | z-score [3] | z-score [4] | z-score [5] | z-score [6] | z-score [7] | z-score [8] | z-score [9] | z-score [10] |
| --- | --- | --- | --- | --- | --- | --- | --- | --- | --- | --- |
| CCOC(=O)C1=CCC(c2ccc(C)cc2)N(S(=O)(=O)c2ccc(C)cc2)C1 (stereo not given) | -0.792 (inactive) | 0.174 | 2.05 (inactive) | 0.901 (inactive) | -0.628 (inactive) | 0.509 (inactive) | -0.78 | 0.63 (inactive) | 0.637 (inactive) | 1.17 |
| COC(=O)[C@@]1(Cc2ccc(OC)cc2)[C@H]2c3cc(C(=O)N4CCCC4)n(Cc4ccccc4)c3C[C@H]2CN1C(=O)c1ccccc1 | -1.49 (inactive) | 2.19 | 2.81 (inactive) | 0.496 (inactive) | 0.748 (inactive) | 0.69 (inactive) | -0.378 | -0.0412 (inactive) | -0.857 (inactive) | -3.04 |
| CCCC[C@@H]1C[C@H]1[C@@H](NC(=O)c1ccco1)c1ccc(C(=O)OC)cc1 | -2.59 (inactive) | -0.214 | 1.59 (inactive) | 0.501 (inactive) | 0.394 (inactive) | 0.323 (inactive) | -0.0467 | -1.55 (inactive) | -1.96 (inactive) | 1.82 |
| C=CC[C@]1(C(=O)N2CCCCC2)N=C(c2ccc(OCCCO)cc2)O[C@H]1c1ccccc1 | 0.573 (inactive) | 0.629 | 18.8 (active) | 3.99 (inactive) | 1.61 (inactive) | 1.11 (inactive) | -0.232 | 0.186 (inactive) | -0.0137 (inactive) | -1.71 |
| Cc1ccc(C(C)CC(O)C2C=CC3C(=O)N(C)C(=O)C3N2NC(=O)OC(C)(C)C)o1 (stereo not given) | -0.502 (inactive) | 0.196 | -0.205 (inactive) | 0.562 (inactive) | -0.168 (inactive) | 0.435 (inactive) | -0.497 | 0.347 (inactive) | -0.202 (inactive) | -0.701 |
| C[C@@H]1ON(c2cccc(C(=O)OC(C)(C)C)c2)[C@H](c2ccc(Br)cc2)[C@H]1C(=O)N1C(=O)OC[C@H]1Cc1ccccc1 | -0.46 (inactive) | 0.2 | -0.351 (inactive) | 0.488 (inactive) | -0.611 (inactive) | 0.011 (inactive) | 0.217 | -1.01 (inactive) | -0.079 (inactive) | -0.0305 |
| CCCC=C(CCC)[C@@H](NC(=O)Oc1ccc(F)cc1)c1ccc(C(=O)OC)cc1 | -0.755 (inactive) | 0.221 | 0.454 (inactive) | 1.34 (inactive) | -1.54 (inactive) | 1.35 (inactive) | 0.298 | -0.395 (inactive) | -1.17 (inactive) | -0.592 |
| COc1ccc([Si](C)(C)[C@@H]2[C@@H](CCO)O[C@]3(C(=O)N(Cc4ccc(N5C(=O)COc6ccccc65)cc4)c4ccccc43)[C@H]2C)cc1 | -0.163 (inactive) | 0.165 | 3.9 (inactive) | 3.84 (inactive) | 0.746 (inactive) | 2.39 (inactive) | 0.866 | 0.506 (inactive) | 1.46 (inactive) | 1.38 |
| CN(C)CCCC[C@@H]1NC(=O)[C@H]2C[C@@H](C(=O)NCCCCCNC(=O)CS)[C@@H](c3cccc(OCCO)c3)N2C1=O | -0.728 (inactive) | -0.0601 | 2.9 (inactive) | 0.55 (inactive) | -0.744 (inactive) | 0.203 (inactive) | -0.534 | 1.76 (inactive) | 0.749 (inactive) | 1.13 |
| COC(=O)[C@@]1(Cc2ccccc2)[C@H]2c3cc(C(=O)N(C)C)n(CCSCCO)c3C[C@H]2CN1C(=O)c1ccccc1 | -1.8 (inactive) | 0.138 | 1.02 (inactive) | 0.187 (inactive) | 0.189 (inactive) | 0.496 (inactive) | -0.199 | 0.594 (inactive) | 0.597 (inactive) | -0.72 |
| CC(=O)NCCCC[C@@H]1NC(=O)[C@@H]2C[C@H](C(=O)NCCCCCCNC(=O)CS)[C@H](c3cccc(OCCO)c3)N2C1=O | -0.493 (inactive) | -0.0334 | 3.47 (inactive) | 0.642 (inactive) | 0.0299 (inactive) | 0.351 (inactive) | 0.468 | 1.55 (inactive) | 0.157 (inactive) | 0.303 |
| COc1cc2c(cc1OC)CN(C(=O)[C@H]1[C@@H]3C(=O)O[C@@H](c4ccccc4)[C@@H](c4ccccc4)N3[C@@H](c3ccc(O)cc3)[C@]13C(=O)Nc1ccc(C#CC4=CCCCC4)cc13)CC2 | 1.21 (inactive) | 0.35 | 0.924 (inactive) | 0.445 (inactive) | 0.79 (inactive) | 0.736 (inactive) | -0.226 | 0.685 (inactive) | 0.513 (inactive) | 1.88 |
| COc1ccc(C(O)C2C=CC3C(=O)N(c4ccccc4)C(=O)C3N2Nc2ccc(C(C)C)cc2)cc1OCc1ccccc1 (stereo not given) | -3.31 (inactive) | 0.129 | 2.07 (inactive) | 1.62 (inactive) | -0.167 (inactive) | 1.47 (inactive) | -0.951 | 0.506 (inactive) | -2.55 (inactive) | -1.22 |
| COC(=O)[C@@]1(Cc2ccc(F)cc2)[C@H]2c3cc(C(=O)N(C)C)n(CC4CC4)c3C[C@H]2CN1C(=O)c1ccccc1 | -0.98 (inactive) | 2.06 | 3.33 (inactive) | 1.15 (inactive) | 1.07 (inactive) | 1.4 (inactive) | -0.884 | -0.0955 (inactive) | 0.281 (inactive) | 0.873 |
| COc1ccc(C(O)C2C=CC3C(=O)N(c4ccccc4)C(=O)C3N2Nc2ccccc2F)cc1OCc1ccccc1 (stereo not given) | -1 (inactive) | 0.5 | 9.5 (active) | 2.5 (inactive) | 0.361 (inactive) | 1.17 (inactive) | -1.12 | -1.18 (inactive) | -2.79 (inactive) | -1.17 |
| CN(C)C(=O)[C@]1(Cc2ccccc2CN=[N+]=[N-])N=C(c2ccc(OCCCO)cc2)O[C@@H]1c1ccccc1CN=[N+]=[N-] | -0.214 (inactive) | 0.425 | 26.8 (active) | 13.4 (active) | 2.66 (inactive) | -0.0196 (inactive) | 1.18 | -3.36 (inactive) | -1.6 (inactive) | -1.78 |
| COc1ccc([Si](C)(C)[C@H]2[C@H](CCO)O[C@@]3(C(=O)N(C)c4c(Br)cc(C)cc43)[C@@H]2C)cc1 | -1.28 (inactive) | 0.0486 | 7.79 (inactive) | 1.8 (inactive) | -2.17 (inactive) | 0.987 (inactive) | 0.0508 | -1.41 (inactive) | -1.15 (inactive) | -0.777 |
| COc1cc2c(cc1OC)CN(C(=O)[C@H]1[C@@H]3C(=O)O[C@@H](c4ccccc4)[C@@H](c4ccccc4)N3[C@@H](c3ccc(O)cc3)[C@]13C(=O)Nc1ccc(C#CCNC(N)=O)cc13)CC2 | 0.595 (inactive) | 0.075 | 0.342 (inactive) | 0.137 (inactive) | -0.518 (inactive) | 0.335 (inactive) | 0.152 | 0.47 (inactive) | 0.732 (inactive) | 0.56 |
| C=CC[C@@]1(C(N)=O)N=C(c2ccc(OCCCO)cc2)O[C@@H]1c1ccccc1CN=[N+]=[N-] | 0.0347 (inactive) | 0.571 | 21.5 (active) | 4.04 (inactive) | 2 (inactive) | -0.413 (inactive) | 2.43 | -0.934 (inactive) | 0.313 (inactive) | -0.802 |
| CC(C)(C)OC(=O)CC[C@]1(C(=O)O)N=C(c2ccc(OCCCO)cc2)O[C@H]1c1ccccc1N=[N+]=[N-] | 0.234 (inactive) | 1.58 | 32.9 (active) | 28.4 (active) | 0.912 (inactive) | 6.45 (inactive) | -0.466 | 0.7 (inactive) | 1.14 (inactive) | 1.31 |
| O=C1NC(=O)C2C1C=CC(C(O)Cc1ccccc1)N2Nc1ccc(Cl)cc1Cl (stereo not given) | -0.78 (inactive) | 0.599 | 4.35 (inactive) | 0.953 (inactive) | 0.273 (inactive) | 1.15 (inactive) | -0.834 | -1.28 (inactive) | -5.02 (inactive) | -1.9 |
| CCCC=C(CCC)[C@@H](NS(=O)(=O)c1cccs1)c1ccc(C(=O)OC)cc1 | -1.35 (inactive) | 0.133 | 1.19 (inactive) | 0.0633 (inactive) | 1.28 (inactive) | 0.567 (inactive) | -1.13 | -0.547 (inactive) | -3.59 (inactive) | 0.708 |
| CC(C)C[C@@H]1NC(=O)[C@@H]2C[C@H](C(=O)NCCCCCN)[C@H](c3cccc(OCCO)c3)N2C1=O | 1.28 (inactive) | 0.427 | 3.07 (inactive) | -0.74 (inactive) | 1.1 (inactive) | -2 (inactive) | 0.836 | 1.22 (inactive) | 0.74 (inactive) | 1.43 |
| CN1C(=O)C2C=CC(C(O)c3cccs3)N(Nc3ccccc3)C2C1=O (stereo not given) | -1.6 (inactive) | 0.206 | -0.203 (inactive) | 0.65 (inactive) | -0.109 (inactive) | 0.731 (inactive) | -1.19 | -2 (inactive) | -4.89 (inactive) | -3.11 |
